# Source: PubChem BioAssay (Tox21)
# “And” between values parts separate entries of the source, which are not always exact repeats. Equal values may be shown once. Inconclusive results are not listed. Where a call stands in place of a potency, no number is given. The source made the active and inactive calls. Calls follow the shape of the dose curve; as a rule, active = well fitted curve in the direction sought with a large enough effect in the repeat runs; inconclusive = weak or mixed curves; inactive = no such curve, though single readings can be large; an effect the other way counts as inactive or inconclusive.
# Molecular target: Cytochrome P450 1A2 (Homo sapiens) (UniProt P05177)
# Test: Cytochrome P450 Family 1 Subfamily A Member 2 (CYP1A2) small molecule antagonists: luciferase reporter qHTS assay (AID 1671199)
# Conditions: P450-Glo CYP1A2 enzyme, luciferin luminescence, 1 h; series mostly up to 115 µM
# Method in brief: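 Quantitative high-throughput format using the P450-Glo CYP1A2 system. Reaction initiated by NADPH regeneration solution, 1 h at room temperature, then stopped with detection reagent; luminescence measured 20 min later.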
# Also: nearly all actives have a fitted effect of over 50% in size.
# Potency is read from the fitted curve at half-maximal effect.
# Chain of Cytochrome P450 1A2 (Homo sapiens) (P05177 whole entry, looked up): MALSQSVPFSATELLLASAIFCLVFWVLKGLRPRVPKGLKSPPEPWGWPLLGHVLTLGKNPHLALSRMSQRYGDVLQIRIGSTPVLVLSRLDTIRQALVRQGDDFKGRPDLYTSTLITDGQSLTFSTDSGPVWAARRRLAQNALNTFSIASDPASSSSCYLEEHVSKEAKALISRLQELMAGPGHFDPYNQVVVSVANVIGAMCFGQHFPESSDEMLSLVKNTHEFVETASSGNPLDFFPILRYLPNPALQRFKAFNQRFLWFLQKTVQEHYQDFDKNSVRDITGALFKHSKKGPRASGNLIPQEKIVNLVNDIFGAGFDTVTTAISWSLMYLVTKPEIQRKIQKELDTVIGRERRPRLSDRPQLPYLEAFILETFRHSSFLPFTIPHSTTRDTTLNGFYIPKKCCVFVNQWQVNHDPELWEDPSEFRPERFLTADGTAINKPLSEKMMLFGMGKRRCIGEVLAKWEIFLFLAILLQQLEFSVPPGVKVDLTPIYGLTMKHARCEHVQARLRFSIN
SMILES,"activity change, negative = inhibition",Potency
COc1cc2nc(N3CCN(C(=O)c4ccco4)CC3)nc(N)c2cc1OC,1.24% [at 23.6 µM] (inactive),
Cc1cc(C)c(/C=C2\C(=O)Nc3ccccc32)[nH]1,,1.44 µM (active)
Clc1sc(Cl)c(Cl)c1Cl,,inactive
CC(C)=CCC1=C(O)c2ccccc2C(=O)C1=O,,11.2 µM (active)
OC[C@@H](O)[C@@H](O)CO,,inactive
CCCCCC/C=C\CCCCCCCC(=O)O,,inactive
O=[N+]([O-])c1cccc(C(F)(F)F)c1,,inactive
COc1cc(/C=C/c2ccccc2)oc(=O)c1,,2.93 µM (active)
O=[N+]([O-])c1ccc(O)cc1C(F)(F)F,,35.6 µM (active)
O=c1oc2cc(O)ccc2c2oc3cc(O)ccc3c12,,8.57 µM (active)
CC[C@H](C)COC(=O)/C=C/c1ccc(N=Cc2ccc(OC)cc2)cc1,,5.63 µM (active)
C[C@@H](O)[C@H](N)C(=O)O,12.2% [at 23.6 µM] (inactive),
C/C=C/C=C/COC(=O)C(C)C,,35.6 µM (active)
S=c1nccc[nH]1,,35.6 µM (active)
CC(=O)OCC=C(C)C,,inactive
Cc1ccc(O)c(N)c1,,40 µM (active)
OCC(F)(F)F,,inactive
C=Cc1cccc(C)c1,,inactive
Nc1nc(-c2ccccc2)cs1,,8.91 µM (active)
O=C(c1ccc(O)c(O)c1)c1ccc(O)cc1O,,31.7 µM (active)
CN(C)Cc1ccccc1O,,inactive

# Molecular target: Voltage-gated inwardly rectifying potassium channel KCNH2 (Homo sapiens) (UniProt Q12809)
# Test: Human Ether-a-go-go-Related Gene (hERG) channel small molecule antagonists: fluorescence cell-based qHTS assay (AID 1671200);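 as to activity change, negative = inhibition: hERG-expressing U2OS cells given a thallium stimulus after FluxOR II dye loading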
# Conditions: hERG-U2OS cells, FluxOR thallium flux fluorescence; series mostly up to 76.8 µM
# Method in brief: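 In this thallium-flux screen, overnight-cultured U2OS cells bearing the channel are dye-loaded in darkness for an hour, rested 10 min at room temperature, and then monitored kinetically at 480/540 nm for two minutes post-stimulus.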
# Chain of Voltage-gated inwardly rectifying potassium channel KCNH2 (Homo sapiens) (Q12809 whole entry, looked up): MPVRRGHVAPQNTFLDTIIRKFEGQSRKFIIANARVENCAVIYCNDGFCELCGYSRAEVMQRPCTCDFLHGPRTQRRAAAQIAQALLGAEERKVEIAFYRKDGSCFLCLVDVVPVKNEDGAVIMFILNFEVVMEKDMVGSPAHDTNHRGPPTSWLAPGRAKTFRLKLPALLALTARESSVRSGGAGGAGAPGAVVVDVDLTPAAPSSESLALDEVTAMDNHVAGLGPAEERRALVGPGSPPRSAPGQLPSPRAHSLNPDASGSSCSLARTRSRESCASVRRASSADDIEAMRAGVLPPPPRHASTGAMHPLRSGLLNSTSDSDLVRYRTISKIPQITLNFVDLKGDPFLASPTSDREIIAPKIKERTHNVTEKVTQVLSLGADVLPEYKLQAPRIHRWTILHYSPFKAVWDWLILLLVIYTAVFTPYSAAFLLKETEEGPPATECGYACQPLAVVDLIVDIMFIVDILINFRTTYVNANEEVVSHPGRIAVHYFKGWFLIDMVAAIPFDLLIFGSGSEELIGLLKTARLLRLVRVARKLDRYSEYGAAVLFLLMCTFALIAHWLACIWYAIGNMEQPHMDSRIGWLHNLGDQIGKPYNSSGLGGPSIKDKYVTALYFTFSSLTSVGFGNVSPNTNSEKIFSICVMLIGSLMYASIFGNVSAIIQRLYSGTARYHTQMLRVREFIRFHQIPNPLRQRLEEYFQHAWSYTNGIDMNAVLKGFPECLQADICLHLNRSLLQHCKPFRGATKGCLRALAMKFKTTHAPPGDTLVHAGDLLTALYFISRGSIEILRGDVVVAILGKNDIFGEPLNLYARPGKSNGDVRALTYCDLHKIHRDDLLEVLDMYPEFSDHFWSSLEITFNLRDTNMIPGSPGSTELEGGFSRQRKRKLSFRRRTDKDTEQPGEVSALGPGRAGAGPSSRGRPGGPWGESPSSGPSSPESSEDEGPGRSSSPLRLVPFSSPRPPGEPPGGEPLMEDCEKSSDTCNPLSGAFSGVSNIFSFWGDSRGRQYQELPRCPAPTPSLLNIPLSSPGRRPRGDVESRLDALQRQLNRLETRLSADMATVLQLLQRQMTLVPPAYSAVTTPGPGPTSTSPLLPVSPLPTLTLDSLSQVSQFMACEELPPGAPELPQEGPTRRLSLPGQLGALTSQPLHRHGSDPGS
SMILES,Potency,"activity change, negative = inhibition"
C#C[C@]1(O)CC[C@H]2[C@@H]3[C@H](C)CC4=C(CCC(=O)C4)[C@H]3CC[C@@]21C,inactive,
C=C(C)c1cccc(C(=C)C)c1,inactive,
CCCCCCCCCCCCCC[N+](C)(C)Cc1ccccc1,993 nM (active) and 1.69 µM (active) and 1000 µM (active),
Cc1c2ccccc2c(C)c2c1ccc1ccccc12,inactive,
C#C[C@]1(OC(C)=O)CC[C@H]2[C@@H]3CCC4=C[C@@H](OC(C)=O)CC[C@@H]4[C@H]3CC[C@@]21C,inactive,
COC(=O)c1ccccc1C,inactive,
CCc1cccc(CC)c1NC(=O)CN(CC(=O)O)CC(=O)O,inactive,
Cc1cc(-c2ccc(N=Nc3cc(S(=O)(=O)O)c4ccccc4c3N)c(C)c2)ccc1N=Nc1cc(S(=O)(=O)O)c2ccccc2c1N,19.6 µM (active),
Cc1cccc(C(=O)O)c1O,inactive,
COc1cc(S(=O)(=O)O)c(C)cc1N=Nc1c(O)ccc2cc(S(=O)(=O)O)ccc12,inactive,
OC/C=C/CO,inactive,
c1ccc(SSc2ccccc2)cc1,inactive,
c1cnccn1,inactive,
O=C(O)CCN(C1(C(=O)NO)CCCC1)S(=O)(=O)c1ccc(Oc2ccc(F)cc2)cc1,inactive,
O=C1CCCCCCCCCCCCCCCO1,inactive,
C[C@H]1NCc2cc(-c3ccc4c(=O)c(C(=O)O)cn(C5CC5)c4c3OC(F)F)ccc21,,-3.88% [at 15.8 µM] (inactive)
COC(=O)C1=C(C)NC(C)=C(C(=O)OCCN2CCN(C(c3ccccc3)c3ccccc3)CC2)C1c1cccc([N+](=O)[O-])c1 (stereo not given),5.35 µM (active),
COc1cc2nc(N3CCN(C(=O)c4ccco4)CC3)nc(N)c2cc1OC,,-1.36% [at 15.8 µM] (inactive)
Cc1cc(C)c(/C=C2\C(=O)Nc3ccccc32)[nH]1,inactive,

SMILES,Potency,"activity change, negative = inhibition"
Clc1sc(Cl)c(Cl)c1Cl,inactive,
CC(C)=CCC1=C(O)c2ccccc2C(=O)C1=O,inactive,
OC[C@@H](O)[C@@H](O)CO,inactive,
CCCCCC/C=C\CCCCCCCC(=O)O,inactive,
O=[N+]([O-])c1cccc(C(F)(F)F)c1,inactive,
COc1cc(/C=C/c2ccccc2)oc(=O)c1,inactive,
O=[N+]([O-])c1ccc(O)cc1C(F)(F)F,inactive,
O=c1oc2cc(O)ccc2c2oc3cc(O)ccc3c12,inactive,
CC[C@H](C)COC(=O)/C=C/c1ccc(N=Cc2ccc(OC)cc2)cc1,43.6 µM (active),
C[C@@H](O)[C@H](N)C(=O)O,,1.94% [at 15.8 µM] (inactive)
C/C=C/C=C/COC(=O)C(C)C,inactive,
S=c1nccc[nH]1,inactive,
CC(=O)OCC=C(C)C,inactive,
Cc1ccc(O)c(N)c1,inactive,
OCC(F)(F)F,inactive,
C=Cc1cccc(C)c1,inactive,
Nc1nc(-c2ccccc2)cs1,inactive,
O=C(c1ccc(O)c(O)c1)c1ccc(O)cc1O,inactive,
CN(C)Cc1ccccc1O,inactive,

# Molecular target: Cytochrome P450 3A4 (Homo sapiens) (UniProt P08684)
# Test: Cytochrome P450 Family 3 Subfamily A Member 4 (CYP3A4) small molecule antagonists: luciferase reporter qHTS assay (AID 1671201)
# Conditions: P450-Glo CYP3A4 enzyme, luciferin luminescence, 1 h; series mostly up to 115 µM
# Method in brief: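 CYP3A4 activity was followed with a P450-Glo proluciferin substrate. Test compounds in DMSO were preincubated 10 min; NADPH regeneration then ran 1 h, and light output was read 20 min after detection reagent.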
# Chain of Cytochrome P450 3A4 (Homo sapiens) (P08684 whole entry, looked up): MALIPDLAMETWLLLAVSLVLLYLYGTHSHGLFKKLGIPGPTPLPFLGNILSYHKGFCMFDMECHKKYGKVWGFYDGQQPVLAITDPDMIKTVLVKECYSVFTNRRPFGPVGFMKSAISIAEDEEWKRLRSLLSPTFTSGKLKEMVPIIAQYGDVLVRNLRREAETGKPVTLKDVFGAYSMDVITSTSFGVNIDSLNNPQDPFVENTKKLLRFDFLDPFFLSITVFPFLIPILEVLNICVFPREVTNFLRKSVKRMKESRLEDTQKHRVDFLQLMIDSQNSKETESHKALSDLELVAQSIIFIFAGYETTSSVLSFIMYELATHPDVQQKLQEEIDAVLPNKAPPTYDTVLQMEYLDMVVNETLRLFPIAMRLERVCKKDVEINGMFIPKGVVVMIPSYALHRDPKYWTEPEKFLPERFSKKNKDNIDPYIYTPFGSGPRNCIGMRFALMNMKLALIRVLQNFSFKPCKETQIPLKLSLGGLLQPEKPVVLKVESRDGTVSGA
SMILES,Potency,"activity change, negative = inhibition"
C=C(C)c1cccc(C(=C)C)c1,inactive,
CCCCCCCCCCCCCC[N+](C)(C)Cc1ccccc1,inactive,
Cc1c2ccccc2c(C)c2c1ccc1ccccc12,22.2 µM (active) and 20 µM (active),
C#C[C@]1(OC(C)=O)CC[C@H]2[C@@H]3CCC4=C[C@@H](OC(C)=O)CC[C@@H]4[C@H]3CC[C@@]21C,inactive,
COC(=O)c1ccccc1C,inactive,
CCc1cccc(CC)c1NC(=O)CN(CC(=O)O)CC(=O)O,inactive,
Cc1cc(-c2ccc(N=Nc3cc(S(=O)(=O)O)c4ccccc4c3N)c(C)c2)ccc1N=Nc1cc(S(=O)(=O)O)c2ccccc2c1N,inactive,
Cc1cccc(C(=O)O)c1O,inactive,
COc1cc(S(=O)(=O)O)c(C)cc1N=Nc1c(O)ccc2cc(S(=O)(=O)O)ccc12,inactive,
OC/C=C/CO,inactive,
c1ccc(SSc2ccccc2)cc1,inactive,
c1cnccn1,inactive,
O=C(O)CCN(C1(C(=O)NO)CCCC1)S(=O)(=O)c1ccc(Oc2ccc(F)cc2)cc1,inactive,
C[C@H]1NCc2cc(-c3ccc4c(=O)c(C(=O)O)cn(C5CC5)c4c3OC(F)F)ccc21,,10.5% [at 23.6 µM] (inactive)
COC(=O)C1=C(C)NC(C)=C(C(=O)OCCN2CCN(C(c3ccccc3)c3ccccc3)CC2)C1c1cccc([N+](=O)[O-])c1 (stereo not given),inactive,
COc1cc2nc(N3CCN(C(=O)c4ccco4)CC3)nc(N)c2cc1OC,,135% [at 23.6 µM] (inactive)

SMILES,Potency,"activity change, negative = inhibition"
Cc1cc(C)c(/C=C2\C(=O)Nc3ccccc32)[nH]1,inactive,
CC(C)=CCC1=C(O)c2ccccc2C(=O)C1=O,inactive,
OC[C@@H](O)[C@@H](O)CO,inactive,
CCCCCC/C=C\CCCCCCCC(=O)O,inactive,
O=[N+]([O-])c1cccc(C(F)(F)F)c1,inactive,
O=c1oc2cc(O)ccc2c2oc3cc(O)ccc3c12,19.2 µM (active),
CC[C@H](C)COC(=O)/C=C/c1ccc(N=Cc2ccc(OC)cc2)cc1,5.63 µM (active),
C[C@@H](O)[C@H](N)C(=O)O,,16.7% [at 23.6 µM] (inactive)
C/C=C/C=C/COC(=O)C(C)C,28.3 µM (active),
S=c1nccc[nH]1,inactive,
CC(=O)OCC=C(C)C,inactive,
Cc1ccc(O)c(N)c1,15.9 µM (active),
OCC(F)(F)F,inactive,
Nc1nc(-c2ccccc2)cs1,5.62 µM (active),
CN(C)Cc1ccccc1O,inactive,
